Results filed as inconclusive are left out. The source made the active and inactive calls. Rule for the calls, unless noted: active = hit-call score of the fitted dose curve at least 0.9, where 1 is the maximum; inactive = score below 0.9.
Legend:
[1] = biological target: Bile acid receptor (Homo sapiens) (UniProt Q96RI1); assay: ATG_FXR_TRANS: Attagene TRANS-FACTORIAL HepG2 Assay for Farnesoid X Receptor (FXR) (AID 2282979; active = hit-call score of the fitted dose curve at least 0.9, where 1 is the maximum;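 note: hits raise reporter mRNA above DMSO so AC50 marks FXR activation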); conditions: HepG2 Attagene TRANS FXR-GAL4 reporter transcription
Outline: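 After 24 h chemical treatment of transfected HepG2 cells, GAL4-UAS reporter transcripts driven by an exogenous FXR-GAL4 fusion were measured by RT-PCR and capillary electrophoresis. Increases over DMSO were fitted.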

[2] = biological target: Oxysterols receptor LXR-alpha (Homo sapiens) (UniProt Q13133); assay: ATG_LXRa_TRANS: Attagene TRANS-FACTORIAL HepG2 Assay for human Liver X Receptor alpha (LXRa) (AID 2282980; active = hit-call score of the fitted dose curve at least 0.9, where 1 is the maximum); conditions: HepG2 Attagene TRANS reporter, LXRa transactivation
Outline: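 In this multiplexed TRANS system, compounds act on HepG2 cells carrying GAL4-UAS reporter units and a receptor-GAL4 fusion for 24 h. Induced reporter RNA is amplified, fluorescently labelled and sized by capillary electrophoresis, with DMSO as baseline.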

[3] = ATG_M_06_TRANS: Attagene TRANS-FACTORIAL HepG2 Assay for M06 Transcription Factor (Internal Marker) (AID 2282983; active = hit-call score of the fitted dose curve at least 0.9, where 1 is the maximum); conditions: HepG2 Attagene TRANS M06 internal marker reporter
Outline: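 Multi-reporter-transfected HepG2, 24 h treatment; reporter transcripts quantified via RT-PCR, primer-extension labelling and CE. DMSO-normalized gain-of-signal fit.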

[4] = ATG_M_32_TRANS: Attagene TRANS-FACTORIAL HepG2 Assay for M32 Transcription Factor (Internal Marker) (AID 2282984; active = hit-call score of the fitted dose curve at least 0.9, where 1 is the maximum;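 note: transcript level of a background control reporter unit measured by RT-PCR and capillary electrophoresis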); conditions: HepG2 Attagene TRANS M32 internal marker reporter
Outline: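 After 24 h dosing of transfected HepG2 cells, total RNA was reverse-transcribed, reporter sequences PCR-amplified, 6-FAM labelled by primer extension and HpaI-digested before capillary electrophoresis. Signal increase over DMSO was fitted.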

[5] = biological target: Transcriptional activator Myb (Homo sapiens) (UniProt P10242); assay: ATG_Myb_CIS: Attagene CIS-FACTORIAL HepG2 Assay for human Myeloblastosis (Myb) Proto-Oncogene Transcription Factor (AID 2282986); conditions: HepG2 Attagene CIS-FACTORIAL Myb reporter transcription; actives raise or lower the signal
Outline: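 After 24 h of compound dosing, total RNA from transfected HepG2 cells is reverse-transcribed and the reporter sequences amplified, labeled and separated by capillary electrophoresis. Values come from bidirectional fitting against DMSO.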

[6] = ATG_NFI_CIS: Attagene CIS-FACTORIAL HepG2 Assay for human Nuclear Factor I (NFI) (AID 2282989); conditions: HepG2 cis-regulatory reporter, NFI response element transcription; actives raise or lower the signal
Outline: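 Reporter transcription driven by endogenous transcription factors in HepG2 cells; 24 h treatment. Quantitation by labelled RT-PCR fragments on capillary electrophoresis, gain- or loss-of-signal relative to DMSO.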

[7] = biological target: Myc proto-oncogene protein (Homo sapiens) (UniProt P01106); assay: ATG_Myc_CIS: Attagene CIS-FACTORIAL HepG2 Assay for human Myelocytomatosis (Myc) Proto-Oncogene Transcription Factor (AID 2282990); conditions: HepG2, Attagene cis-reporter transcription factor activity; actives raise or lower the signal
Outline: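 Multiplexed cis-reporter transcription in HepG2 cells after 24 h chemical treatment. Reporter mRNA measured by RT-PCR and capillary electrophoresis fluorescence; activity fitted bidirectionally against DMSO control.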

[8] = ATG_NF_kB_CIS: Attagene CIS-FACTORIAL HepG2 Assay for human Nuclear Factor Kappa B (NF-kB) (AID 2282991); conditions: HepG2 Attagene cis-factorial NF-kB reporter mRNA; actives raise or lower the signal
Outline: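 Fluorescence of labelled RT-PCR products separated by capillary electrophoresis gives reporter mRNA levels from transfected HepG2 cells exposed 24 h; values are fitted in both directions relative to DMSO.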

[9] = ATG_NRF2_ARE_CIS: Attagene CIS-FACTORIAL HepG2 Assay for human Nuclear Factor Erythroid 2 Related Factor 2 (NFR2) response to Antioxidant Response Elements (ARE) (AID 2282992); conditions: HepG2 Attagene ARE/NRF2 reporter, transcription factor activity; actives raise or lower the signal
Outline: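 Endogenous transcription factor activity in human liver HepG2 cells is tracked via a cis-element-driven reporter within a multiplexed set. mRNA induction is read by RT-PCR and capillary electrophoresis after 24 h, with DMSO as baseline.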

[10] = ATG_Oct_MLP_CIS: Attagene CIS-FACTORIAL HepG2 Assay for human Octamer-Binding Transcription Factor (Oct) (AID 2282993); conditions: HepG2 Attagene cis-factorial Oct reporter, mRNA; actives raise or lower the signal
Outline: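 Transfected HepG2 cells, 24 h treatment. Reporter mRNA quantified by RT-PCR–capillary electrophoresis; bidirectional fitting against DMSO.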

[11] = biological target: Cellular tumor antigen p53 (Homo sapiens) (UniProt P04637); assay: ATG_p53_CIS: Attagene CIS-FACTORIAL HepG2 Assay for human p53 Transcription Factor (AID 2282994); conditions: HepG2 p53 cis-element reporter, Attagene mRNA; actives raise or lower the signal
Outline: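 Steps: transfect HepG2 with multiplexed cis reporter constructs; dose chemicals 24 h; extract RNA, reverse-transcribe, PCR-amplify reporter sequences; FAM-label, HpaI-digest, resolve fragments by CE. Activity fitted both directions relative to DMSO.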

[12] = BSK_3C_TissueFactor: BioMAP Diversity Plus: 3C Assay for Tissue Factor Biomarker Activity (AID 2282997); conditions: BioMAP 3C HUVEC, tissue factor biomarker readout; actives raise or lower the signal
Outline: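 In this endothelial system, HUVEC are treated for 24 h and Tissue Factor is assessed by ELISA, normalised to DMSO.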

[13] = BSK_3C_uPAR: BioMAP Diversity Plus: 3C Assay for Urokinase-type plasminogen activator receptor (uPAR) Biomarker Activity (AID 2282998); conditions: BioMAP 3C HUVEC, uPAR biomarker ELISA; actives raise or lower the signal
Outline: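 Readout: ELISA for surface uPAR. System: human umbilical vein endothelial primary cells, 24 h after chemical exposure. Analysis: bidirectional fit, DMSO baseline.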

[14] = biological target: Hepatocyte nuclear factor 4-alpha (Homo sapiens) (UniProt P41235); assay: ATG_HNF4a_TRANS: Attagene TRANS-FACTORIAL HepG2 Assay for human Hepatocyte Nuclear Factor 4 alpha (HNF4a) (AID 2282982; active = hit-call score of the fitted dose curve at least 0.9, where 1 is the maximum); conditions: HepG2 HNF4a transactivation reporter, mRNA readout
Outline: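 In this trans-factorial format, a chimeric HNF4a-GAL4 fusion drives a GAL4-UAS reporter in transfected HepG2 liver cells. After 24 h treatment, reporter mRNA induction is measured by RT-PCR with capillary electrophoresis, relative to DMSO.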

[15] = biological target: Oxysterols receptor LXR-beta (Homo sapiens) (UniProt P55055); assay: ATG_LXRb_TRANS: Attagene TRANS-FACTORIAL HepG2 Assay for human Liver X Receptor beta (LXRb) (AID 2282981; active = hit-call score of the fitted dose curve at least 0.9, where 1 is the maximum); conditions: HepG2 Attagene TRANS GAL4-LXRb reporter, mRNA
Outline: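 Measures induction of a Gal4-driven reporter transcript in HepG2 cells expressing an exogenous LXRb-Gal4 fusion. Cells are exposed to compound for 24 h before RNA isolation and RT-PCR with capillary electrophoresis detection.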

[16] = biological target: Nuclear receptor subfamily 4 group A member 2 (Homo sapiens) (UniProt P43354); assay: ATG_NURR1_TRANS: Attagene TRANS-FACTORIAL HepG2 Assay for human Nuclear Receptor Related Protein 1 (NURR1) (AID 2282985; active = hit-call score of the fitted dose curve at least 0.9, where 1 is the maximum); conditions: HepG2 Attagene TRANS reporter, mRNA readout
Outline: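 Chimeric NR-Gal4 fusion activity measured in HepG2 after 24 h treatment. Reporter transcripts detected by RT-PCR and capillary electrophoresis fluorescence; positive-direction curve fitting against DMSO.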

[17] = biological target: Nuclear respiratory factor 1 (Homo sapiens) (UniProt Q16656); assay: ATG_NRF1_CIS: Attagene CIS-FACTORIAL HepG2 Assay for human Nuclear Respiratory Factor 1 (NRF1) Orphan Gene (AID 2282987); conditions: HepG2 NRF1 cis-element reporter, Attagene multiplex; actives raise or lower the signal
Outline: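 Measured: fluorescent reporter-specific RT-PCR products from transfected HepG2 cells, separated by capillary electrophoresis. Exposure lasted 24 h. Analysis used bidirectional curve fitting with DMSO as negative control.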

Chain of Bile acid receptor (Homo sapiens) (Q96RI1 whole entry, looked up, the tested form may be a part): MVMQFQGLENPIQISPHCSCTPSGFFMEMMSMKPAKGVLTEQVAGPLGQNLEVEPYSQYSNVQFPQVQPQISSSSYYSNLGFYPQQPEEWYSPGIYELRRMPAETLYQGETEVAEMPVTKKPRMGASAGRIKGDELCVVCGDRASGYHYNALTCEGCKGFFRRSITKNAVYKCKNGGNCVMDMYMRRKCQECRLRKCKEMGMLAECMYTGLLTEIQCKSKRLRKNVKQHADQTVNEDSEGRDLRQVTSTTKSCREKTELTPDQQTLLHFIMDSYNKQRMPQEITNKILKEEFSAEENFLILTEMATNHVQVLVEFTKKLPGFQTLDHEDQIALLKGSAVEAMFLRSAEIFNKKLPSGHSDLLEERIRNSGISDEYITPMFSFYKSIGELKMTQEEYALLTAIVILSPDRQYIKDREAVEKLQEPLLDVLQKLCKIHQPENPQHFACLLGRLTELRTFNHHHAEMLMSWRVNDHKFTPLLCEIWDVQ
Chain of Nuclear receptor subfamily 4 group A member 2 (Homo sapiens) (P43354 whole entry, looked up, the tested form may be a part): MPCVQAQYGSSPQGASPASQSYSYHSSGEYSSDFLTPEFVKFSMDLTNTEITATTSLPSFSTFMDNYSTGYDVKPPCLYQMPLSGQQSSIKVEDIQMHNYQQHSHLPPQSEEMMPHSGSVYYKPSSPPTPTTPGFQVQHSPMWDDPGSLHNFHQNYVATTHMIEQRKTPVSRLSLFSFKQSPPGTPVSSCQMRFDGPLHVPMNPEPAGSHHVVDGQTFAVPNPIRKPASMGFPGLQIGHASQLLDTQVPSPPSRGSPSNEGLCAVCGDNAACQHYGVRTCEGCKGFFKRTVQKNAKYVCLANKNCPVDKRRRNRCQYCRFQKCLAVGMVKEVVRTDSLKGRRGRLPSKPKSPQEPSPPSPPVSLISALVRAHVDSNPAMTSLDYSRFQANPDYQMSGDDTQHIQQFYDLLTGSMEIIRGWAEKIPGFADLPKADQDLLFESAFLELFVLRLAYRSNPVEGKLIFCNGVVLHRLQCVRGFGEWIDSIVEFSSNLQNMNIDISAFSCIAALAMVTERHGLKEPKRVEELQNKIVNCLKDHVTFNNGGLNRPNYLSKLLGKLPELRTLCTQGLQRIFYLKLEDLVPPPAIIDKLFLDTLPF
Chain of Hepatocyte nuclear factor 4-alpha (Homo sapiens) (P41235 whole entry, looked up, the tested form may be a part): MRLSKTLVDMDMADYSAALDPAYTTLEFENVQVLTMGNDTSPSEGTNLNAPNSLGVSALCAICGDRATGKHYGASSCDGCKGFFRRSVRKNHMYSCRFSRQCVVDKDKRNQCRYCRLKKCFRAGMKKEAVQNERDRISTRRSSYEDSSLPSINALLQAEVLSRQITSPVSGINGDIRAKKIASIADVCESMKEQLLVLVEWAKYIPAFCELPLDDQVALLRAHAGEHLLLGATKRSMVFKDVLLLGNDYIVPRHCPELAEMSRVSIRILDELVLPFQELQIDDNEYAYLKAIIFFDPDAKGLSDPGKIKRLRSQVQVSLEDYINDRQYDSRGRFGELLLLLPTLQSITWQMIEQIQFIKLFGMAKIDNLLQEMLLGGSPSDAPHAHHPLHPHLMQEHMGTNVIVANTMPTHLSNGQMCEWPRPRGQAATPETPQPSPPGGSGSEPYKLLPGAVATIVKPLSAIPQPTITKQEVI
Chain of Myc proto-oncogene protein (Homo sapiens) (P01106 whole entry, looked up): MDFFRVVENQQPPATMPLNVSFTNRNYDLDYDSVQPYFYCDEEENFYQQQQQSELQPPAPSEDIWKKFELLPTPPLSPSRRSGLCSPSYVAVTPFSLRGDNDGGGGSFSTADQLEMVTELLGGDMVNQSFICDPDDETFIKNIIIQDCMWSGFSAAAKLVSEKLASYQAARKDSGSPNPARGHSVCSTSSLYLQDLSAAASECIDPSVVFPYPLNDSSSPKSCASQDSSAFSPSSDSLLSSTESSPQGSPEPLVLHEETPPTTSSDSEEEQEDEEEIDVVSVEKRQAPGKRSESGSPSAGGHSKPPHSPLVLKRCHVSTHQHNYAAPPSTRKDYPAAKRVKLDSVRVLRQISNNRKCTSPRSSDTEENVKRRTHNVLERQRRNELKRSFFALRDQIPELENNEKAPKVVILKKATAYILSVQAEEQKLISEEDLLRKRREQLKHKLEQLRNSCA
Chain of Transcriptional activator Myb (Homo sapiens) (P10242 whole entry, looked up): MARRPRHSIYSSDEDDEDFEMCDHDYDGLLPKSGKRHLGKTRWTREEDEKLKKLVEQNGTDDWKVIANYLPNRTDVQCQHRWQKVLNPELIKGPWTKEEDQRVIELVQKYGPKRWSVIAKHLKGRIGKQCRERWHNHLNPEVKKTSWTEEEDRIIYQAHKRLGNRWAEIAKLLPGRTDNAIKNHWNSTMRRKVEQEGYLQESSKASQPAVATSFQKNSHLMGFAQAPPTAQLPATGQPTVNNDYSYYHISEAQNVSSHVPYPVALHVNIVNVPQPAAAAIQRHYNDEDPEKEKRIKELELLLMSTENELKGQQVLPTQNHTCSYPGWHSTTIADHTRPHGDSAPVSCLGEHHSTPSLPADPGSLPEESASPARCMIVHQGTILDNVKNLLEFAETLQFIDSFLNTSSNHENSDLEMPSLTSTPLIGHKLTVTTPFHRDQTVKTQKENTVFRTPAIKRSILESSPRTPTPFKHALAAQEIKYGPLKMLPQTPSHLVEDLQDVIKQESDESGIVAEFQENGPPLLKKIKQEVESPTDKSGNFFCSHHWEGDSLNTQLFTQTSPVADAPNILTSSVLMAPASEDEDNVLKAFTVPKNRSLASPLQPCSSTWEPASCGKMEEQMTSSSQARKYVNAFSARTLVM
Chain of Nuclear respiratory factor 1 (Homo sapiens) (Q16656 whole entry, looked up): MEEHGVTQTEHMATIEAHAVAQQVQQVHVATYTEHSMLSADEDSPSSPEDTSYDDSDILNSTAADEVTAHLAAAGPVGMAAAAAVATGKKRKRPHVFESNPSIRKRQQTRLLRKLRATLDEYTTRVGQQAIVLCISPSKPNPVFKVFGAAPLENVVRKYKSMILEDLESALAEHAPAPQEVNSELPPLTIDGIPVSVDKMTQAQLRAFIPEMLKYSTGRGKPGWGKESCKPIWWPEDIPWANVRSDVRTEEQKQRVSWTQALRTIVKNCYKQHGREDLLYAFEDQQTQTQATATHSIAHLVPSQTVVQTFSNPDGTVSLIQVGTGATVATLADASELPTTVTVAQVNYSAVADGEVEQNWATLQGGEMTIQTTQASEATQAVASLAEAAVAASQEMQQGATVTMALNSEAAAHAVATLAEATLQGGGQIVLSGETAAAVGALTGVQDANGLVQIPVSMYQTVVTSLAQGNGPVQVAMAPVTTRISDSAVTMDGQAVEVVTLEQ
Chain of Oxysterols receptor LXR-beta (Homo sapiens) (P55055 whole entry, looked up, the tested form may be a part): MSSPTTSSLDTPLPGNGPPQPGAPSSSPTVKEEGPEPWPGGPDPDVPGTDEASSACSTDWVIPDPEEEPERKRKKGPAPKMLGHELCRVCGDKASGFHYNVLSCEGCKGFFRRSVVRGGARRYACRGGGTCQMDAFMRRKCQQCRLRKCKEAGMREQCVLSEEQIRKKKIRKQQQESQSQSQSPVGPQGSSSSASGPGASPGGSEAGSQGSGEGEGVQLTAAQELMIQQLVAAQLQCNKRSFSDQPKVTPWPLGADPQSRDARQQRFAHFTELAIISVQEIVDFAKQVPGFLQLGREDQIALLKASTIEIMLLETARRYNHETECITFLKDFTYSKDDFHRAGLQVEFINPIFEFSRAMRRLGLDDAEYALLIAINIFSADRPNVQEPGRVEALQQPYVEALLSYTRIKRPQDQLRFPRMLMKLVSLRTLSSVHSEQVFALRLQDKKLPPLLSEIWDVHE
Chain of Cellular tumor antigen p53 (Homo sapiens) (P04637 whole entry, looked up, the tested form may be a part): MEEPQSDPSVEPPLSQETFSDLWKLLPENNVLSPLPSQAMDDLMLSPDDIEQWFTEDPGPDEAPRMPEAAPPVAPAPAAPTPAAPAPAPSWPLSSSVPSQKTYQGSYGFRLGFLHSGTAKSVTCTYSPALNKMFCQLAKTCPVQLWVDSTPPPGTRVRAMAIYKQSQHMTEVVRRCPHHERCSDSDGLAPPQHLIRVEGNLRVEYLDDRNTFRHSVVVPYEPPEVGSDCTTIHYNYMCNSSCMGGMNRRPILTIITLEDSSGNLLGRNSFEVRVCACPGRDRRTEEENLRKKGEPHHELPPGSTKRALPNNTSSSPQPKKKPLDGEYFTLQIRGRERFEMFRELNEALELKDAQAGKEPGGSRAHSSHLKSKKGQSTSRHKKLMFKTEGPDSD
Chain of Oxysterols receptor LXR-alpha (Homo sapiens) (Q13133 whole entry, looked up, the tested form may be a part): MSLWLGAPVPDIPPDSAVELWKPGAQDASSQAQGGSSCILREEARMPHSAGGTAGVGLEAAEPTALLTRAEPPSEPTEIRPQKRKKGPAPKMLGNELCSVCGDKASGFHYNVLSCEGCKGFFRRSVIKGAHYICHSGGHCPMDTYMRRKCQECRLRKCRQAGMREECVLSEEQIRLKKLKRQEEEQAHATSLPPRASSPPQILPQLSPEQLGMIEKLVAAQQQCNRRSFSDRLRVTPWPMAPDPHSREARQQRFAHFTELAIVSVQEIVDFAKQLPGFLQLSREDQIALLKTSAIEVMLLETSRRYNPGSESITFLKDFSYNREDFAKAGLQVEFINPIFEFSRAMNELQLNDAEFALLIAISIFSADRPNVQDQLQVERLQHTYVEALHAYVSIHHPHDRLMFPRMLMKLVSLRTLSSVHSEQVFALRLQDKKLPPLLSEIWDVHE

Row | SMILES | outcome [1] | outcome [2] | outcome [3] | outcome [4] | outcome [5] | outcome [6] | outcome [7] | outcome [8] | outcome [9] | outcome [10] | outcome [11] | outcome [12] | outcome [13] | outcome [14] | AC50 [9] | outcome [15] | outcome [16] | outcome [17] | AC50 [10] | AC50 [12]
1 | CC(C)c1ccc(CO)cc1 | inactive | inactive | inactive | inactive | inactive | inactive | inactive | inactive | inactive | inactive | inactive | inactive | inactive | – | – | – | – | – | – | –
2 | O=C(O)Cc1ccccc1 | inactive | – | – | – | inactive | – | inactive | inactive | – | inactive | – | – | – | inactive | 25.9 µM (active) | – | – | – | – | –
3 | CCOP(OCC)OCC | inactive | inactive | inactive | – | inactive | inactive | inactive | inactive | – | inactive | inactive | – | – | inactive | – | inactive | inactive | inactive | – | –
4 | COC[C@H](C)N(C(=O)CCl)c1c(C)csc1C | inactive | – | inactive | inactive | inactive | inactive | inactive | inactive | inactive | inactive | inactive | inactive | inactive | – | – | inactive | inactive | inactive | – | –
5 | C=CC(=O)OCCCCCC(C)C | inactive | – | – | – | inactive | inactive | inactive | inactive | inactive | inactive | – | inactive | inactive | inactive | – | – | inactive | – | – | –
6 | Cc1cc(Cl)ccc1O[C@H](C)C(=O)O | – | – | inactive | – | inactive | inactive | inactive | inactive | inactive | inactive | inactive | – | – | inactive | – | – | inactive | inactive | – | –
7 | ClCc1ccccn1 | – | – | inactive | inactive | inactive | inactive | inactive | – | – | – | inactive | – | – | – | 44.3 µM (active) | inactive | – | inactive | 59.6 µM (active) | –
8 | Nc1cccc2ccccc12 | – | – | – | – | inactive | inactive | inactive | – | – | inactive | – | – | inactive | – | – | inactive | inactive | – | – | 12.4 µM (active)
